Holding throughout (experiment): NCI-60 one-dose screen, 48 h (100 = growth as untreated, 0 = no growth, -100 = all killed)
Settings in all cases: 10 µM unless noted

For assay [1], the system named is T-47D breast.
In assay [2] the test system is BT-549 breast.
Assay [3] has as its system MDA-MB-435 melanoma.
Assay [4] relates to SW-620 colon.
Assay [5] relates to MCF7 breast.
For assay [6], the system named is HCT-116 colon.
Assay [7] concerns HCC-2998 colon.
Assay [8] has as its system KM12 colon.

The panel holds about 83,000 compounds, 20% with a hit somewhere; the sample as a whole holds those more often.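 Method: cells in 96-well plates; compound added at one concentration; 48 h incubation; percent growth measured; values under 10 scored active.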 Values without a mark were called inactive. Active and inactive are the calls of the source.

Turning to `CC(C)N1C(=O)/C(=C2\SC(=S)N(C(C)C)C2=O)SC1=S`, the growth in assay [1] was 82.8%; in assay [2], 98.7%; in assay [3], 100%; in assay [4] it was 94.9%; in assay [5], 96.8%; in assay [6], 95%. Besides, the growth is 98.3% in assay [7] and 99.9% in assay [8].
With `COc1ccc(OC)c(-c2cc(-c3ccc(Cl)cc3)c3c(N)c(C(=O)c4ccc(Cl)cc4)sc3n2)c1`, the growth in assay [1] is 87.2%; in assay [2], 84.1%; in assay [3], 107%; in assay [4] it was 112%; in assay [5], 86.2%; in assay [6], 95.7%. Besides, the growth in assay [7] and in assay [8] was 100% in each case.
With `COc1cc2c(-c3cc4c(cc3CNCCc3ccc5c(c3)OCO5)OCO4)cccc2c(OC)c1O`, the growth is 67.3% in assay [1]; 91.3% in assay [2]; 96.9% in assay [3]; 85.4% in assay [4]; 76.8% in assay [5]; 60.7% in assay [6]. The values for the growth in assay [7] and in assay [8] were 42.7% and 96.5%, respectively.
In the case of `CCOc1ccc(Nc2nc(-c3ccc4c(c3)NC(=O)CO4)cs2)cc1`, the growth in assay [1] was 24.6%; in assay [2] it was 47%; in assay [3], 30.7%; in assay [4] it was 82.5%; in assay [5] it was 38.1%; in assay [6], 40.7%. Also, the growth in assay [7] was 86%; in assay [8] it was 67.9%.
For `O=C(/C=C(O)/C=C/c1ccc(SC(F)(F)F)cc1)/C=C/c1ccc(SC(F)(F)F)cc1`, the growth was 78% in assay [1]; 82.5% in assay [2]; 79.2% in assay [3]; 89.1% in assay [4]; 52.1% in assay [5]; 17.7% in assay [6]. The growth in assay [7] was 101%; in assay [8], 81.9%.
`O=S(=O)(NCCNc1nccc(-c2c(-c3cccc(F)c3)nc3sccn23)n1)c1ccccc1`: the growth in assay [1] was 18.8%; in assay [2], 50.4%; in assay [3], 17.4%; in assay [4], 44.5%; in assay [5], 21.7%; in assay [6], 22.7%. For the same compound, the growth is 66.4% in assay [7] and 28.8% in assay [8].
`COc1cc(C2C3=C(COC3=O)N(CCO)c3cc4c(cc32)OCO4)cc(OC)c1OC` (configuration not stated): the growth in assay [1] was 36.7%; in assay [2] it was 10.6%; in assay [3], -2.88% (active); in assay [4], 18.8%; in assay [5], -6.88% (active); in assay [6], 4.34% (active). Besides, the growth is -13% (active) in assay [7] and 5.43% (active) in assay [8].
Turning to `COc1cc(-c2csc(NC(=O)c3cc(F)cc(C(F)(F)F)c3)n2)cc(OC)c1OC`, the growth in assay [1] is 19.3%; in assay [2], 41.2%; in assay [3] it was -16.2% (active); in assay [4], 32.4%; in assay [5] it was 20.9%; in assay [6], 16.5%. The growth in assay [7] was 72.2%; in assay [8], 26.6%.
For the compound `O=c1ccc(-c2nc(N3CCOCC3)c3ccccc3n2)c[nH]1`, the growth in assay [1] is 77%; in assay [2] it was 97.4%; in assay [3], 99.7%; in assay [4] it was 107%; in assay [5] it was 89.1%; in assay [6], 101%. In addition, the growth in assay [7] was 105%; in assay [8], 107%.
Take `O=Cc1ccc(-c2cn3ccnc3c(-c3ccc4ncn(Cc5ccccc5)c4c3)n2)cc1`: the growth in assay [1] is 1.99% (active); in assay [2], 66.2%; in assay [3], 87%; in assay [4], 95.8%; in assay [5] it was 52.2%; in assay [6], 7.44% (active). Also, the growth in assay [7] is 105%; in assay [8], 96.3%.
As for `COc1ccccc1/C=C1\Oc2cc(OCCN3CCCC3)ccc2C1=O`, the growth in assay [1] is 90.1%; in assay [2] it was 84.2%; in assay [3], 94%; in assay [4], 74%; in assay [5], 68.1%; in assay [6] it was 47.1%. The growth in assay [7] is 75.8%; in assay [8], 88.8%.
As for `C=C(C)[C@@H]1CC[C@]2(C(=O)N3CCN(C)CC3)CC[C@]3(C)[C@H](CC[C@@H]4[C@@]5(C)CC[C@H](OCCC#N)C(C)(C)[C@@H]5CC[C@]43C)[C@@H]12`, the growth in assay [1] is 91.7%; in assay [2] it was 107%; in assay [3], 107%; in assay [4], 7.33% (active); in assay [5], 77.7%; in assay [6], 44.4%. For the same compound, the growth in assay [7] is 102%; in assay [8] it was 48.2%.
In the case of `CCN(CC)CC[n+]1cc2cc(OC)c(OC)cc2c2ccc3cc4c(cc3c21)OCO4`, the growth was 16.2% in assay [1]; -4.72% (active) in assay [2]; 24.6% in assay [3]; 9.98% (active) in assay [4]; 11.5% in assay [5]; -83% (active) in assay [6]. The growth was 18.7% in assay [7] and -82.2% (active) in assay [8].
Take `COc1cc(CC(=O)n2ncc3ccc(N)cc32)cc(OC)c1OC`: the growth in assay [1] was 76.2%; in assay [2] it was 91.3%; in assay [3] it was 65.3%; in assay [4], 104%; in assay [5], 87.5%; in assay [6], 97.3%. The growth in assay [7] was 105%; in assay [8], 82.6%.
On to `CCOC(=O)[C@@H](C)C[C@H](Cc1ccccc1)NC(=O)c1csc([C@@H](C[C@H](C(C)C)N(C)C(=O)[C@@H](NC(=O)[C@H]2C[C@H](O[Si](C)(C)C(C)(C)C)CCN2C)C(C)C)OC(C)=O)n1`, for which the growth in assay [1] is 37% [9.25 µM]; in assay [2], -29.6% [9.25 µM] (active); in assay [3], -57.5% [9.25 µM] (active); in assay [4], 11.8% [9.25 µM]; in assay [5], 13% [9.25 µM]; in assay [6] it was -25.9% [9.25 µM] (active). Moreover, the results for the growth in assay [7] and in assay [8] were -1.53% [9.25 µM] (active) and 2.03% [9.25 µM] (active), respectively.
Regarding `Oc1ccc(C(c2ccc(O)cc2)c2ccc(Br)cn2)cc1`, the growth in assay [1] is -38.5% (active); in assay [2], -42.6% (active); in assay [3] it was 100%; in assay [4], 102%; in assay [5], -20.5% (active); in assay [6], 19.4%. Moreover, the growth in assay [7] was 3.49% (active); in assay [8], 16%.
Consider `O=C(Nc1ccc(Cl)cc1)c1cc(NCc2cc(O)ccc2O)ccc1O`, for which the growth in assay [1] was 42.6%; in assay [2], 35.8%; in assay [3], 103%; in assay [4] it was 89.9%; in assay [5], 65.6%; in assay [6], 91.3%. In addition, the growth was 102% in assay [7] and 76.8% in assay [8].
With `COc1cc(C2C3CC4CCCC[C@H]4N3[C@@]3(C(=O)Nc4cc(Cl)ccc43)C2C(=O)c2nc3ccccc3[nH]2)cc(OC)c1OC` (some centres not stated), the growth in assay [1] is 36.3%; in assay [2], 76%; in assay [3], 53.1%; in assay [4] it was 60.5%; in assay [5], 30.4%; in assay [6], 34.7%. The values for the growth in assay [7] and in assay [8] were 69.9% and 60.6%, respectively.
With `CN[C@@H](C)C(=O)N[C@H]1CCS[C@H]2CC(C)(C)[C@@H](C(=O)N[C@H]3c4ccccc4C[C@H]3OCC#CC#CCO[C@@H]3Cc4ccccc4[C@@H]3NC(=O)[C@H]3N4C(=O)[C@@H](NC(=O)[C@H](C)NC)CCS[C@H]4CC3(C)C)N2C1=O`, the growth in assay [1] was 86.1%; in assay [2], -15.4% (active); in assay [3], 54.8%; in assay [4] it was 105%; in assay [5], 64.7%; in assay [6] it was 99%. Also, the growth in assay [7] was 90.2%; in assay [8] it was 110%.
Take `COc1ccc(-c2cnc3c(-c4cccc5cnccc45)cnn3c2)cc1`: the growth in assay [1] was 22.8%; in assay [2], 50.1%; in assay [3] it was 62.9%; in assay [4] it was 60.7%; in assay [5], 78.7%; in assay [6] it was -15% (active). Also, the values for the growth in assay [7] and in assay [8] were 99.1% and 63.1%, respectively.
In the case of `COc1cc(-c2cc(-c3ccc(N(C)C)cc3)nc(N3CCOCC3)c2C#N)cc(OC)c1OC`, the growth in assay [1] is 29.5%; in assay [2], 47.2%; in assay [3], 4.97% (active); in assay [4] it was 42.5%; in assay [5], 36.2%; in assay [6], 12.3%. For the same compound, the values for the growth in assay [7] and in assay [8] were 19.8% and 28.3%, respectively.
For the compound `Cc1ccc(-c2csc(NC(=O)CSc3nc(-c4ccccc4)cc(=O)[nH]3)n2)cc1`, the growth is 78.1% in assay [1]; 114% in assay [2]; 106% in assay [3]; 96.2% in assay [4]; 82.9% in assay [5]; 98.5% in assay [6]. The growth in assay [7] is 106%; in assay [8], 94.8%.
`O=C1/C=C/[C@@H](O)[C@@H]2C[C@@H](O)C[C@H]2/C=C/CCC[C@H](CCc2cccc3ccccc23)O1`: the growth in assay [1] is 1.52% (active); in assay [2] it was 13.5%; in assay [3], 6.06% (active); in assay [4], -28% (active); in assay [5] it was -30.8% (active); in assay [6], -63.9% (active). In addition, the results for the growth in assay [7] and in assay [8] were 3.84% (active) and -37.9% (active), respectively.
For the compound `O=C1c2ccc3c4c(ccc(c24)C(=O)N1CCCNCc1ccccc1F)C(=O)N(CCCNCc1ccccc1F)C3=O`, the growth is -27.9% (active) in assay [1]; -85.4% (active) in assay [2]; -74.3% (active) in assay [3]; -73.3% (active) in assay [4]; -80.5% (active) in assay [5]; -37.7% (active) in assay [6]. In addition, the figures for the growth in assay [7] and in assay [8] were -93.1% (active) and -76.1% (active), respectively.
Regarding `O=S(=O)(Nc1ccc(-n2cnc3cc(-c4ccc(O)cc4)ccc32)cc1)c1ccccc1`, the growth is 9.89% (active) in assay [1]; 94.3% in assay [2]; 98.5% in assay [3]; 109% in assay [4]; 87.9% in assay [5]; 90.3% in assay [6]. In addition, the results for the growth in assay [7] and in assay [8] were 115% and 54.6%, respectively.
For `Nc1nc(Nc2ccccc2SSc2ccccc2Nc2nc(N)nc(-c3ccc(C(F)(F)F)cc3)n2)nc(-c2ccc(C(F)(F)F)cc2)n1`, the growth in assay [1] is 41.7%; in assay [2], 75.6%; in assay [3], 74.9%; in assay [4] it was 80.4%; in assay [5], 52.2%; in assay [6], 51%. The figures for the growth in assay [7] and in assay [8] were 93.1% and 44.8%, respectively.
On to `O=C1c2ccc3c4c(ccc(c24)C(=O)N1CCCNCc1ccccc1)C(=O)N(CCCNCc1ccccc1)C3=O`, for which the growth is -29.9% (active) in assay [1]; -85.2% (active) in assay [2]; -54% (active) in assay [3]; -81.8% (active) in assay [4]; -83.8% (active) in assay [5]; -44.9% (active) in assay [6]. Moreover, the growth is -90.8% (active) in assay [7] and -81.8% (active) in assay [8].
`NC1[C@H](c2c[nH]c3ccccc23)c2c([nH]c3ccccc23)[C@H]1c1c[nH]c2ccccc12` (some centres not stated): the growth in assay [1] was 94.9%; in assay [2] it was 105%; in assay [3] it was 100%; in assay [4] it was 96.3%; in assay [5], 90.8%; in assay [6] it was 74.2%. Also, the growth in assay [7] is 97.3%; in assay [8], 91%.
As to `COc1ccc2nc(-c3ccc(-c4noc(-c5cc(OC)c(OC)c(OC)c5)n4)cc3)[nH]c2c1`, the growth in assay [1] was 83.8%; in assay [2], 26.8%; in assay [3], 39.1%; in assay [4], 63.8%; in assay [5] it was 41.3%; in assay [6], 33%. Besides, the growth is 111% in assay [7] and 55.4% in assay [8].

The record behind these values is PubChem BioAssay (NCI).
